This passage reports Potency results from PubChem BioAssay (NCATS).

Molecules are shown by their SMILES. Records with an inconclusive call do not appear. Calls of active or inactive are those of the source. Calls follow the shape of the dose curve; as a rule, active = well fitted inhibition curve with a large enough effect; inconclusive = small, poorly fitted or top-dose-only effect; inactive = no such curve, though single readings can be large or run the other way.
Potency is read from the fitted curve at half-maximal effect.

The nature of this test: Primary qHTS for inhibitors of nuclear receptor binding SET domain protein 2 (NSD2) in an RCH-ACV wild type WT cells (2C) (AID 1645877). Also: nearly all actives have a fitted effect of over 70% in size. As to conditions: RCH-ACV (leukaemia line) NSD2 WT (2C) viability, CellTiter-Glo, 72 h; series mostly up to 44.9 µM.
In the case of `COc1ccc(CCO[C@@H]2O[C@H](CO[C@H]3OC[C@](O)(CO)[C@H]3O)[C@@H](OC(=O)/C=C/c3ccc(O)c(O)c3)[C@H](O[C@@H]3O[C@@H](C)[C@H](O)[C@@H](O)[C@H]3O)[C@H]2O)cc1OC`, the Potency was 4.83 µM (active).
With `Nc1nc(Nc2ccc3c(c2)CCC(N2CCCC2)CC3)nn1-c1cc2c(nn1)-c1ccccc1CCC2` (stereo unspecified) the figure was 1.45 µM (active); with `COC1CC(O[C@H]2CC[C@]3(C)C4CC[C@]5(C)C(C6=CC(=O)OC6)=CCC56OC46CC[C@@H]3C2)OC(C)C1O[C@@H]1O[C@H](CO[C@@H]2O[C@H](CO)[C@@H](O)[C@H](O)[C@H]2O)[C@@H](O)[C@H](O)[C@H]1O` (stereo partly specified), 2.75 µM (active).
`CCNC(=O)C#Cc1ccc2c(C(=Nc3ccc(CN(C)C)cc3)c3ccccc3)c(O)[nH]c2c1`: the Potency is 0.0102 µM (active).
For `C=C1C(=O)O[C@H]2C1CCC(C)=C1C(=O)C=C(C)[C@@]12O` (stereo partly specified), the Potency was 12.9 µM (active).
`Cc1cc(F)c(C(=O)Nc2cccc(-c3nncn3C(C)C)n2)cc1-n1cnc(C2CC2)c1`: the Potency was 9.34 µM (active).
